# Measurements reported in the supplement of paper PMC9135407.
# Where “and” joins values, the source holds several entries; their conditions need not be identical. Equal values may be shown once. Where a name gives a salt, the structure may show the parent alone. In all, about 5,800 compounds went through this assay and about 620 (11%) showed activity. Many of the other results were omitted from the sample, so actives are more common in it than they were. A number with no mark means an inactive call.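 How the source made its calls: active = score above a cut-off or among the top three wells of a plate; in these data no inactive exceeds 0.85.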
# Tested on: primary human hepatic stellate cells (donor 1)
# Experiment: scaled lipid accumulation score (0 = DMSO-like, 1 = nortriptyline-like); higher = stronger HSC inactivation (lipid re-accumulation), active = hit call of the paper
# Conditions: 48 h
# [1] = library stock concentration: 1 mM
# [2] = library stock concentration: 3.33 mM
# [3] = library stock concentration: 10 mM
# [4] = library stock concentration: 400 uM
# [5] = library stock concentration: 2 mM
# [6] = library stock concentration: 80 uM
structure (smiles),measurement,setting,value
CCCCCC(O)C=CC1C(O)CC(O)C1CC=CCCCCOC (stereo not drawn) [Prostaglandin F2.alpha. Alcohol methyl ether],scaled lipid accumulation score,[1],≤ 0
Cc1nc2c(-c3cnc(N)nc3)nc(N3CCOCC3)nc2n1C(C)C,scaled lipid accumulation score,[2],0.019
same,scaled lipid accumulation score,[3],≤ -0.001
O=C1NC(=O)C(c2c[nH]c3ccccc23)=C1c1c[nH]c2ccccc12 [Bisindolylmaleimide IV],scaled lipid accumulation score,[1],≤ 0
same,scaled lipid accumulation score,[2],0.045
"Nc1ccc2c3c(cccc13)C(=O)NC2=O [4-Amino-1,8-naphthalimide] [listing 1 of 2 here]",scaled lipid accumulation score,[3],0.886 (active)
"Nc1ccc2c3c(cccc13)C(=O)NC2=O [4-Amino-1,8-naphthalimide] [listing 2 of 2 here]",scaled lipid accumulation score,library stock concentration: 23.6 mM,0.762
CC(C)C[C@H](NP(=O)(O)O[C@@H]1O[C@@H](C)[C@H](O)[C@@H](O)[C@H]1O)C(=O)N[C@@H](Cc1c[nH]c2ccccc12)C(=O)O [Phosphoramidon Disodium Salt],scaled lipid accumulation score,[2],≤ -0.009
same,scaled lipid accumulation score,[3],≤ 0
Cc1cc(CN2CCN(c3c(Br)cnc4nc(-c5ccc(N6CCN(C)CC6)cc5)[nH]c34)CC2)no1,scaled lipid accumulation score,[3],0.471
Cc1cc(CN2CCN(c3c(Br)cnc4[nH]c(-c5ccc(N6CCN(C)CC6)cc5)nc34)CC2)no1,scaled lipid accumulation score,[2],0.857 (active)
CC(=O)c1ccc(S(=O)(=O)NC(=O)NC2CCCCC2)cc1 [Acetohexamide],scaled lipid accumulation score,,≤ 0
same,scaled lipid accumulation score,library stock concentration: 6.2 mM,≤ 0
same,scaled lipid accumulation score,[3],0.116
O=C(Nc1ccc(I)cc1)NC1CCCCC1,scaled lipid accumulation score,[3],0.938 (active)
O=C(Nc1ccccc1)Nc1ccc(-c2ccc(C(=O)[C@@H]3CCC[C@H]3C(=O)O)cc2)cc1,scaled lipid accumulation score,[2],≤ 0
same,scaled lipid accumulation score,[3],≤ 0
CCCCCC/C=C\CCCCCCCC(=O)OCC [Palmitoleic Acid ethyl ester],scaled lipid accumulation score,[1],≤ 0
COc1ccc(CCn2nnnc2C2(c3ccc(C)cc3)CC2)cc1 [Mephetyl tetrazole],scaled lipid accumulation score,[3],≤ -0.07
COC(=O)C(C)c1ccc(C(=O)c2cccs2)cc1 (centres undefined) [Suprofen methyl ester],scaled lipid accumulation score,[3],≤ 0
COC(=O)c1ccc2c(c1)NC(=O)C2=C(Nc1ccc(N(C)C(=O)CN2CCN(C)CC2)cc1)c1ccccc1,scaled lipid accumulation score,[3],0.976 (active)
CN1CCN(CC(=O)N2c3ccccc3C(=O)Nc3cccnc32)CC1 [Pirenzepine 2HCl],scaled lipid accumulation score,library stock concentration: 5.7 mM,≤ -0.006
"COC(=O)c1ccc2c(c1)NC(=O)/C2=C(\Nc1ccc(N(C)C(=O)CN2CCN(C)CC2)cc1)c1ccccc1 [Intedanib (BIBF 1120, Vargatef) (0.4 mM)]",scaled lipid accumulation score,[4],0.323
Cc1scc2c1N(C(=O)CN1CCN(C)CC1)c1ccccc1NC2=O [Telenzepine dihydrochloride],scaled lipid accumulation score,,≤ 0
same,scaled lipid accumulation score,[3],0.052 and 0.027
"COC(=O)c1ccc2c(c1)NC(=O)/C2=C(\Nc1ccc(N(C)C(=O)CN2CCN(C)CC2)cc1)c1ccccc1 [Intedanib  (BIBF 1120, Vargatef) (2 mM)]",scaled lipid accumulation score,[5],0.838
Cc1scc2c1N(C(=O)CN1CCN(C)CC1)c1ccccc1NC2=O [Telenzepine hydrochloride],scaled lipid accumulation score,[3],0.084
CN1CCN(CC(=O)N2c3ccccc3C(=O)Nc3cccnc32)CC1 [Pirenzepine dihydrochloride],scaled lipid accumulation score,,≤ 0
same,scaled lipid accumulation score,[3],≤ 0
COC(=O)c1ccc2c(c1)NC(=O)C2=C(Nc1ccc(N(C)C(=O)CN2CCN(C)CC2)cc1)c1ccccc1 [Nintedanib (BIBF 1120)],scaled lipid accumulation score,[2],1.2 (active)
same,scaled lipid accumulation score,[3],1.33 (active)
Cc1scc2c1N(C(=O)CN1CCN(C)CC1)c1ccccc1NC2=O [Telenzepine 2HCl],scaled lipid accumulation score,library stock concentration: 5.4 mM,0.006
CN1CCN(CC(=O)N2c3ccccc3C(=O)Nc3cccnc32)CC1 [Pirenzepine hydrochloride],scaled lipid accumulation score,library stock concentration: 4.7 mM,≤ 0
same,scaled lipid accumulation score,[3],≤ 0
"COC(=O)c1ccc2c(c1)NC(=O)/C2=C(\Nc1ccc(N(C)C(=O)CN2CCN(C)CC2)cc1)c1ccccc1 [Intedanib (BIBF 1120, Vargatef) (10 mM)]",scaled lipid accumulation score,[3],1.51 (active)
COC(=O)c1ccc2c(C(=Nc3ccc(N(C)C(=O)CN4CCN(C)CC4)cc3)c3ccccc3)c(O)[nH]c2c1,scaled lipid accumulation score,[6],0.316
same,scaled lipid accumulation score,[4],0.522
same,scaled lipid accumulation score,[5],0.258
N=C(N)S/C=C\C(=O)O [ZAPA sulphate],scaled lipid accumulation score,[3],0.011
CC(O)C(=O)O.N (centres undefined),scaled lipid accumulation score,[3],≤ 0
CC(C)S(=O)(=O)Nc1ccc(F)c(C(=O)c2c[nH]c3ncc(-c4cccnc4)cc23)c1F,scaled lipid accumulation score,[6],≤ 0
same,scaled lipid accumulation score,[4],≤ 0
same,scaled lipid accumulation score,[5],≤ 0
same,scaled lipid accumulation score,[3],0.059
CC(C)(CCCCCCCCCCC(C)(C)CC(=O)O)CC(=O)O,scaled lipid accumulation score,[1],0.013
CCCCC/C=C\C/C=C\C/C=C\C/C=C\CCCC(=O)OCC [Arachidonic Acid ethyl ester],scaled lipid accumulation score,[1],≤ 0
CC(C)=CCC/C(C)=C/CC/C(C)=C/CSc1ccccc1C(N)=O [Farnesyl Thiosalicylic Acid Amide],scaled lipid accumulation score,[1],≤ 0
CCCCCCCCCCCCCCCC(=O)OC[C@H](COP(=O)([O-])OCC[N+](C)(C)C)OC(=O)CCCCCCCC(=O)/C=C/C(=O)O,scaled lipid accumulation score,[1],0.026
"Nc1nc2c(nc(Br)n2[C@@H]2O[C@@H]3COP(=O)(O)O[C@H]3[C@H]2O)c(=O)[nH]1 [8-Bromo-cGMP, sodium salt]",scaled lipid accumulation score,[3],0.026
CCCCC/C=C\C[C@@H](O)/C=C/C=C/C=C\[C@@H](O)CCCC(=O)O [Leukotriene B4],scaled lipid accumulation score,library stock concentration: 100 uM,≤ -0.021
NC(CCCP(=O)(O)O)C(=O)O (stereo not drawn) [D(-)-2-Amino-5-phosphonopentanoic acid],scaled lipid accumulation score,[3],0.148
NC(CCCP(=O)(O)O)C(=O)O (centres undefined),scaled lipid accumulation score,[3],0.024
CCCCCCCCc1ccc(-c2ccc(C(=O)O)cc2)cc1,scaled lipid accumulation score,[3],≤ 0 and 0.032
CCCCCCCCc1ccc(CCC(N)(CO)CO)cc1 [Fingolimod (FTY720) HCl],scaled lipid accumulation score,[3],0.376
CCCCCCCCc1ccc(CCC(N)(CO)CO)cc1.Cl [Fingolimod (FTY720) HCl],scaled lipid accumulation score,[2],1.17 (active)
CCCCCCCCc1ccc(CCC(N)(CO)CO)cc1,scaled lipid accumulation score,[1],0.527
CC1(C)CCC(C)(C)c2cc(C3(c4ccc(C(=O)O)cc4)OCCO3)ccc21,scaled lipid accumulation score,[3],≤ -0.001
COCCCCCCCCCCCC(=O)O [12-Methoxydodecanoic acid],scaled lipid accumulation score,[1],≤ -0.021
COCCCC/C(=N\OCCN)c1ccc(C(F)(F)F)cc1 [Fluvoxamine],scaled lipid accumulation score,[3],0.69
COCCCC/C(=N\OCCN)c1ccc(C(F)(F)F)cc1 [Fluvoxamine maleate],scaled lipid accumulation score,,0.592
same,scaled lipid accumulation score,[2],0.347
same,scaled lipid accumulation score,[3],0.81 and 0.545
COCCCC/C(=N\OCCN)c1ccc(C(F)(F)F)cc1.O=C(O)/C=C\C(=O)O [Fluvoxamine maleate],scaled lipid accumulation score,[3],1.13 (active)
CCCCC[C@H](O)/C=C/[C@@H]1[C@@H](C/C=C\CCCC(=O)O)[C@H](O)C[C@H]1O [Prostaglandin F2.beta.],scaled lipid accumulation score,[1],≤ 0
CCCCC[C@H](O)/C=C/[C@@H]1[C@@H](C/C=C\CCCC(=O)O)[C@H](O)C[C@H]1O [Prostaglandin F2.beta. (tromethamine salt)],scaled lipid accumulation score,[1],≤ 0
"CCCCC[C@H](O)/C=C/[C@@H]1[C@@H](C/C=C\CCCC(=O)O)[C@H](O)C[C@H]1O [9b,11a-Prostaglandin F2]",scaled lipid accumulation score,[1],≤ -0.021
CSc1ccc2c(c1)C(N1CCN(C)CC1)Cc1ccccc1S2 (centres undefined) [Methiothepin mesylate],scaled lipid accumulation score,[3],0.774
CSc1ccc2c(c1)C(N1CCN(C)CC1)Cc1ccccc1S2.O=C(O)/C=C\C(=O)O (centres undefined) [Methiothepin maleate],scaled lipid accumulation score,[3],1.41 (active)
CSc1ccc2c(c1)C(N1CCN(C)CC1)Cc1ccccc1S2 (centres undefined) [Methiothepin maleate],scaled lipid accumulation score,,0.829
CCCCCC(O)C=CC1C(O)CC(=O)C1CC=CCCCC(=O)O (centres undefined) [8-iso Prostaglandin E2],scaled lipid accumulation score,[1],≤ 0
CO[C@H]1C[C@H](O[C@H]2[C@H](C)O[C@@H](O[C@@H]3/C(C)=C/C[C@@H]4C[C@@H](C[C@]5(C=C[C@H](C)[C@@H](C6CCCCC6)O5)O4)OC(=O)[C@@H]4C=C(C)[C@@H](O)[C@H]5OC/C(=C\C=C\[C@@H]3C)[C@]54O)C[C@@H]2OC)O[C@@H](C)[C@@H]1O,scaled lipid accumulation score,[3],0.081
"CCCCC[C@H](O)CC[C@H]1[C@H](O)CC(=O)[C@@H]1CCCCCCC(=O)O [13,14-Dihydro-PGE1]",scaled lipid accumulation score,[1],≤ -0.021
"Cc1cn(-c2cc(NC(=O)c3ccc(C)c(Nc4nccc(-c5cccnc5)n4)c3)cc(C(F)(F)F)c2)cn1 [Nilotinib (AMN107, Tasigna) (0.4 mM)]",scaled lipid accumulation score,[4],0.053
Cc1cn(-c2cc(NC(=O)c3ccc(C)c(Nc4nccc(-c5cccnc5)n4)c3)cc(C(F)(F)F)c2)cn1 [Nilotinib (AMN-107)],scaled lipid accumulation score,[2],0.438
same,scaled lipid accumulation score,[3],0.668
CNc1nccc(-c2cccnc2Oc2cc(C(=O)Nc3cccc(C(F)(F)F)c3)ccc2C)n1 [listing 1 of 2 here],scaled lipid accumulation score,[3],1.13 (active)
CNc1nccc(-c2cccnc2Oc2cc(C(=O)Nc3cccc(C(F)(F)F)c3)ccc2C)n1 [listing 2 of 2 here],scaled lipid accumulation score,[4],≤ -0.005
same,scaled lipid accumulation score,[5],≤ -0.005
Cc1cn(-c2cc(NC(=O)c3ccc(C)c(Nc4nccc(-c5cccnc5)n4)c3)cc(C(F)(F)F)c2)cn1,scaled lipid accumulation score,[6],≤ -0.009
same,scaled lipid accumulation score,[4],0.035
same,scaled lipid accumulation score,[5],≤ -0.009
same,scaled lipid accumulation score,[3],≤ -0.008
"Cc1cn(-c2cc(NC(=O)c3ccc(C)c(Nc4nccc(-c5cccnc5)n4)c3)cc(C(F)(F)F)c2)cn1 [Nilotinib (AMN107, Tasigna) (10 mM)]",scaled lipid accumulation score,[3],0.552
"Cc1cn(-c2cc(NC(=O)c3ccc(C)c(Nc4nccc(-c5cccnc5)n4)c3)cc(C(F)(F)F)c2)cn1 [Nilotinib (AMN107, Tasigna) (2 mM)]",scaled lipid accumulation score,[5],≤ -0.005
